Publication PMC5540273 (PLoS ONE, 2017)

system: MLK3; conditions: concentration: 1 μM,replicates: in singlicate; n = 1
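Also: KINOMEscan kinase panel screen.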

| Compound | %Inh [%] |
| --- | --- |
| CCCC(=O)Nc1n[nH]c2ncccc12 [SB-601436] | 1 |
| CC(C)S(=O)(=O)N1CCN(Cc2ccc3c(c2)nc(NC(=O)c2ccsc2)n3C[C@H](O)c2ccccc2)CC1 [GW635815] | 79 |
| Cn1ccc2ncnc(Oc3ccc(NC(=O)Nc4cncc(C(F)(F)F)c4)c(Cl)c3)c21 | 0 |
| CN(c1ccc2c(c1)nc(NCc1ccc(F)cc1)n2C)c1ccnc(Nc2ccc(CS(C)(=O)=O)cc2)n1.Cl [GW813244] | 0 |
| C[C@@H](Oc1cc(-n2cnc3ccc(-c4ccncc4)cc32)sc1C(N)=O)c1ccccc1Cl [GSK483724] | 31 |
| C[C@@H]1CNc2c(sc3ccc4nc(-c5ccncc5)ccc4c23)C(=O)N1 | 4 |
| COc1cc(Nc2nccc(N3CCC(NC(=O)c4cccc(C#N)c4)C3)n2)cc(OC)c1OC (stereo not shown) [GSK1379751] | 25 |
| Cn1ccc2ncnc(Oc3ccc(NC(=O)Nc4ccnc(C(F)(F)F)c4)c(Cl)c3)c21 | 0 |
| Cn1cc(-c2cccc3c(N)c(C(N)=O)nnc23)cn1 | 2 |
| CC(=O)Nc1nc2cnc(Nc3cc(NC(=O)c4cccc(CC(C)(C)C#N)c4)ccc3C)nc2s1 | 5 |
| COc1cccc(CNC(=O)NC2CCN(c3ccnc(Nc4cc(OC)c(OC)c(OC)c4)n3)C2)c1 (stereo not shown) [GSK1379765] | 41 |
| O=C(Nc1cccc(C(F)(F)F)c1)c1cccc(Oc2ccc3nccn3n2)c1 | 8 |
| OCCn1cc(-c2cnc3nnn(Cc4ccc5ncccc5c4)c3n2)cn1 | 0 |
